Among the data in PubChem BioAssay (EPA / NIEHS) are outcome and AC50 values, retold here.

“And” between values parts separate entries of the source, which are not always exact repeats. Equal values may be shown once. Results filed as inconclusive are left out. The source holds several records for some structures; these can differ, active in one and inactive in another. The source made the active and inactive calls. Rule for the calls, unless noted: active = hit-call score of the fitted dose curve at least 0.9, where 1 is the maximum; inactive = score below 0.9.

For assay [1], the target named is human RAR-related Orphan Receptor beta (RORb), RORB (gene 6096) (UniProt Q92753). Nature of the assay: ATG_RORb_TRANS: Attagene TRANS-FACTORIAL HepG2 Assay for human RAR-related Orphan Receptor beta (RORb) (AID 2283010; active = hit-call score of the fitted dose curve at least 0.9, where 1 is the maximum). The essentials: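 HepG2 cells were transiently transfected with multiplexed GAL4-UAS reporter units expressing chimeric nuclear receptor–GAL4 proteins, then dosed for 24 h. Reporter mRNA was quantified by RT-PCR with fluorescent labelling and capillary electrophoresis; gain of signal was fitted relative to DMSO.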
Sequence of human RAR-related Orphan Receptor beta (RORb), RORB (gene 6096) (Q92753 whole entry, looked up, the tested form may be a part): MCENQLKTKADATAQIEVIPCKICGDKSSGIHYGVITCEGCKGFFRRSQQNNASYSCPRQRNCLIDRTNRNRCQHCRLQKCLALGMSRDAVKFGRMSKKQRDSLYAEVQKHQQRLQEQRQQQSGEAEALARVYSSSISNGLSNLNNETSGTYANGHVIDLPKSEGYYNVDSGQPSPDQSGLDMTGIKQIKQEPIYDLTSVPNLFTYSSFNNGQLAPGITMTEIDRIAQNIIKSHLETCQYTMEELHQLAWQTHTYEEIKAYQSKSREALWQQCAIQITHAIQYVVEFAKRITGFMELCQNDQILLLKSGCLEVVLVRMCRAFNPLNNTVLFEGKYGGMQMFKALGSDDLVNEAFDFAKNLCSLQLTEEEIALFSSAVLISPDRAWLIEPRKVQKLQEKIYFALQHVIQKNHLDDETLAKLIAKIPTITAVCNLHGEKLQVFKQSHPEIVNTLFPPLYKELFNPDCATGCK

Assay [2] deals with human Thyroid Receptor alpha (THRa1), THRA (gene 7067) (UniProt P10827). As to the kind of experiment: ATG_THRa1_TRANS: Attagene TRANS-FACTORIAL HepG2 Assay for human Thyroid Receptor alpha (THRa1) (AID 2283014; active = hit-call score of the fitted dose curve at least 0.9, where 1 is the maximum). The essentials: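 HepG2 cells transiently transfected with multiplexed GAL4-UAS reporter units for exogenous chimeric THRa1-Gal4; reporter mRNA measured 24 h after dosing by RT-PCR, 6-FAM labelling, HpaI digestion and capillary electrophoresis. Gain-of-signal fitted versus DMSO baseline.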
Sequence of human Thyroid Receptor alpha (THRa1), THRA (gene 7067) (P10827 whole entry, looked up, the tested form may be a part): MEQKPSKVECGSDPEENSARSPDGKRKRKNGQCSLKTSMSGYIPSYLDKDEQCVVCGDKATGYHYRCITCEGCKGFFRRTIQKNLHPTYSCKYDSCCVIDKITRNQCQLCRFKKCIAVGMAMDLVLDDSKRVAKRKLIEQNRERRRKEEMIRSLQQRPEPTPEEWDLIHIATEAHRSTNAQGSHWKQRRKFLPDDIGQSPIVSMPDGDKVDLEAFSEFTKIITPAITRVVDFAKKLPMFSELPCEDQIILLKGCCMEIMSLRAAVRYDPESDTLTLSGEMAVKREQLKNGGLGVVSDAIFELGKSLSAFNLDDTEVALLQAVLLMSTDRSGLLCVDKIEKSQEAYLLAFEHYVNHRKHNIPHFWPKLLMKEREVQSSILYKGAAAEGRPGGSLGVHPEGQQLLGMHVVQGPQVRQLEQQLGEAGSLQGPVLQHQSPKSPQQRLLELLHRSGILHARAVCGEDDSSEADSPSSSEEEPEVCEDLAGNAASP

Read-out in assay [3]: E-selectin (Homo sapiens) (UniProt P16581)
Nature of the assay: BSK_3C_Eselectin: BioMAP Diversity Plus: 3C Assay for Eselectin Biomarker Activity (AID 2283015).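 Note: cell surface E-selectin protein quantified by ELISA 24 h after dosing.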 Particulars: primary human endothelial cells (HUVEC); actives raise or lower the signal. The essentials:
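Primary human umbilical vein endothelial cells (3C system) were dosed with chemical and cell-surface E-selectin measured by ELISA 24 h later. Bidirectional curve fitting used DMSO as negative control and baseline.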

Read-out in assay [4]: Interleukin-1 alpha (IL1a), IL1A (gene 3552)
As to the kind of experiment: BSK_BE3C_IL1a: BioMAP Diversity Plus: BE3C Assay for Interleukin-1 alpha (IL1a) Biomarker Activity (AID 2283016). Particulars: primary human bronchial epithelial cells; actives raise or lower the signal. The essentials: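 Human primary bronchial epithelial cells (BE3C system) were dosed with compound and IL-1a measured by ELISA 24 h later. Activity was fitted bidirectionally against DMSO baseline; cytotoxicity was tracked in parallel cultures by SRB total-protein staining.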

Read-out in assay [5]: Monocyte Chemoattractant Protein-1 (MCP1), CCL2 (gene 6347)
Nature of the assay: BSK_3C_MCP1: BioMAP Diversity Plus: 3C Assay for Monocyte Chemoattractant Protein-1 (MCP1) Biomarker Activity (AID 2283017). Particulars: primary human endothelial cells (HUVEC); actives raise or lower the signal. The essentials:
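Primary human umbilical vein endothelial cells (3C system) were exposed to test chemical for 24 h, after which MCP-1 was quantified by ELISA. Activity was fitted bidirectionally against DMSO as negative control and baseline.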

Read-out in assay [6]: Monocyte Chemoattractant Protein-1 (MCP1), CCL2 (gene 6347)
Nature of the assay: BSK_4H_MCP1: BioMAP Diversity Plus: 4H Assay for Monocyte Chemoattractant Protein-1 (MCP1) Biomarker Activity (AID 2283018). The conditions noted are these: primary human endothelial cells (HUVEC); actives raise or lower the signal. The essentials:
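Human umbilical vein endothelial cells (4H system) dosed with chemical; MCP-1 measured by ELISA 24 h after dosing. Bidirectional curve fitting against DMSO negative control as baseline; parallel SRB total-protein staining tracks overt cytotoxicity.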

Read-out in assay [7]: Human Leukocyte Antigen - DR isotype (HLADR), HLA-DRA (gene 3122)
As to the kind of experiment: BSK_3C_HLADR: BioMAP Diversity Plus: 3C Assay for Human Leukocyte Antigen - DR isotype (HLADR) Biomarker Activity (AID 2283019). The conditions noted are these: primary human endothelial cells (HUVEC); actives raise or lower the signal. The procedure, abridged: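 Primary human umbilical vein endothelial cells (3C system) were dosed with compound and cell-surface HLA-DR was quantified by ELISA at 24 h. Activity was fitted bidirectionally against DMSO as negative control and baseline.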

Read-out in assay [8]: Interleukin-8 (IL8), CXCL8 (gene 3576)
Nature of the assay: BSK_3C_IL8: BioMAP Diversity Plus: 3C Assay for Interleukin-8 (IL8) Biomarker Activity (AID 2283020). The conditions noted are these: primary human endothelial cells (HUVEC); actives raise or lower the signal. The essentials: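 Primary human umbilical vein endothelial cells (3C system) were exposed to test chemical for 24 h, then IL-8 was quantified by ELISA. Responses were fitted bidirectionally against DMSO vehicle as baseline.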

Assay [9] is described as follows: BSK_3C_SRB: Viability Assessment in the BioMAP Diversity Plus: 3C Assay (AID 2283023).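 Note: fitted both ways against DMSO so a hit may be signal rise or drop.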 Particulars: primary human endothelial cells (HUVEC). The procedure, abridged:
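Primary human umbilical vein endothelial cells in the 3C system were read 24 h after compound dosing. Total protein was stained with 0.1% sulforhodamine B after 10% TCA fixation and read at 560 nm, with bidirectional fitting against DMSO as baseline.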

Read-out in assay [10]: Matrix Metallopeptidase 1 (MMP1), MMP1 (gene 4312)
As to the kind of experiment: BSK_BE3C_MMP1: BioMAP Diversity Plus: BE3C Assay for Matrix Metallopeptidase 1 (MMP1) Biomarker Activity (AID 2283024). Particulars: primary human bronchial epithelial cells; actives raise or lower the signal. The essentials: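 Primary human bronchial epithelial cells were dosed with test chemicals, and MMP1 levels were measured by ELISA 24 h later. Data were fitted bidirectionally against DMSO as the negative control and activity baseline.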

Read-out in assay [11]: Pselectin, SELP (gene 6403)
Nature of the assay: BSK_4H_Pselectin: BioMAP Diversity Plus: 4H Assay for Pselectin Biomarker Activity (AID 2283026). The conditions noted are these: primary human endothelial cells (HUVEC); actives raise or lower the signal. The essentials:
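Primary human umbilical vein endothelial cells were exposed to test chemical for 24 h, then cell-surface P-selectin was quantified by ELISA. Activity was fitted bidirectionally against DMSO as negative control and baseline.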

Assay [12] in a line: BSK_4H_SRB: Viability Assessment in the BioMAP Diversity Plus: 4H Assay (AID 2283027).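 For AC50: curves fitted both ways versus DMSO so AC50 may be loss or gain.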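 Note: cells exposed to compound for 24 h before staining.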 The conditions noted are these: primary human endothelial cells (HUVEC). The essentials:
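Human umbilical vein endothelial cells were dosed with chemical and, after 24 h, fixed with 10% TCA, stained with 0.1% sulforhodamine B, and read at 560 nm to give total protein as a cytotoxicity measure. Bidirectional fitting relative to DMSO control.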

The nature of assay [13]: BSK_BE3C_SRB: Viability Assessment in the BioMAP Diversity Plus: BE3C Assay (AID 2283028). The conditions noted are these: primary human bronchial epithelial cells. The procedure, abridged:
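Human primary bronchial epithelial cells were exposed to test chemicals for 24 h. Total protein in parallel cultures was then measured by staining with 0.1% sulforhodamine B after 10% TCA fixation, with absorbance read at 560 nm. Activity was fitted bidirectionally against DMSO.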

Read-out in assay [14]: Thrombomodulin, THBD (gene 7056)
As to the kind of experiment: BSK_3C_Thrombomodulin: BioMAP Diversity Plus: 3C Assay for Thrombomodulin Biomarker Activity (AID 2283029). Particulars: primary human endothelial cells (HUVEC); actives raise or lower the signal. The essentials:
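Primary human umbilical vein endothelial cells (3C system) were exposed to chemical for 24 h, then thrombomodulin levels were measured by ELISA. Activity was fitted bidirectionally against the DMSO negative control as baseline.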

Read-out in assay [15]: Urokinase-type plasminogen activator receptor (uPAR), PLAUR (gene 5329)
Nature of the assay: BSK_4H_uPAR: BioMAP Diversity Plus: 4H Assay for Urokinase-type plasminogen activator receptor (uPAR) Biomarker Activity (AID 2283030). Particulars: primary human endothelial cells (HUVEC); actives raise or lower the signal. The essentials:
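Primary human umbilical vein endothelial cells were exposed to chemical for 24 h before cell-surface uPAR was quantified by ELISA. Activity was fitted bidirectionally against the DMSO negative control baseline.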

The target of assay [16] is human RAR-related Orphan Receptor gamma (RORg), RORC (gene 6097) (UniProt P51449). Nature of the assay: ATG_RORg_TRANS: Attagene TRANS-FACTORIAL HepG2 Assay for human RAR-related Orphan Receptor gamma (RORg) (AID 2283011; active = hit-call score of the fitted dose curve at least 0.9, where 1 is the maximum;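 for AC50: potency for induction of reporter transcripts above DMSO so activators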). The essentials:
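Readout: reporter transcript induction (RT-PCR, fluorescent primer extension, capillary electrophoresis) after 24 h compound exposure of transiently transfected HepG2 cells carrying a RORg-Gal4 chimera and GAL4-UAS reporters; DMSO served as baseline, with increasing signal fitted.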

The target of assay [17] is Retinoic acid receptor RXR-alpha (Homo sapiens) (UniProt P19793). As to the kind of experiment: ATG_RXRa_TRANS: Attagene TRANS-FACTORIAL HepG2 Assay for human Retinoid X Receptor alpha (RXRa) (AID 2283012; active = hit-call score of the fitted dose curve at least 0.9, where 1 is the maximum). The essentials: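 HepG2 cells transiently transfected with multiplexed GAL4-UAS reporter units and chimeric NR-GAL4 fusions, dosed 24 h. Reporter mRNA measured by RT-PCR, FAM labelling, HpaI digestion and capillary electrophoresis; gain-of-signal fitted relative to DMSO baseline.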
Sequence of Retinoic acid receptor RXR-alpha (Homo sapiens) (P19793 whole entry, looked up, the tested form may be a part): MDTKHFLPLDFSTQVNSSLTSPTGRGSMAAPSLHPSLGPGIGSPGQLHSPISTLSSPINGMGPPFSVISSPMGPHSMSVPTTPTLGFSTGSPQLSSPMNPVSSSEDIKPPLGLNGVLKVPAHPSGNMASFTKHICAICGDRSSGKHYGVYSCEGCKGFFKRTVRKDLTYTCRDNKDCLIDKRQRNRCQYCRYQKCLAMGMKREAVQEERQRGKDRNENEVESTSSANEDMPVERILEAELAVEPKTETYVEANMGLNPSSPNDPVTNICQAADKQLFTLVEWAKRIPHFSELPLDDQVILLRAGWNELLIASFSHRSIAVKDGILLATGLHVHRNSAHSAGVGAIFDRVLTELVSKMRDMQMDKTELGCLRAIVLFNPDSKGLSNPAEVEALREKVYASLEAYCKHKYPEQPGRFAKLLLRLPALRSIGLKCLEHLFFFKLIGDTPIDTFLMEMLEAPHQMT

The target in assay [18] is human Retinoid X Receptor beta (RXRb), RXRB (gene 6257) (UniProt P28702). As to the kind of experiment: ATG_RXRb_TRANS: Attagene TRANS-FACTORIAL HepG2 Assay for human Retinoid X Receptor beta (RXRb) (AID 2283013; active = hit-call score of the fitted dose curve at least 0.9, where 1 is the maximum). The procedure, abridged: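 HepG2 cells transiently transfected with multiplexed reporter units driven by GAL4-UAS and exogenous chimeric NR-Gal4 proteins; treated 24 h. Reporter mRNA measured by RT-PCR, 6-FAM labelling and capillary electrophoresis; gain-of-signal fitted versus DMSO baseline.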
Sequence of human Retinoid X Receptor beta (RXRb), RXRB (gene 6257) (P28702 whole entry, looked up, the tested form may be a part): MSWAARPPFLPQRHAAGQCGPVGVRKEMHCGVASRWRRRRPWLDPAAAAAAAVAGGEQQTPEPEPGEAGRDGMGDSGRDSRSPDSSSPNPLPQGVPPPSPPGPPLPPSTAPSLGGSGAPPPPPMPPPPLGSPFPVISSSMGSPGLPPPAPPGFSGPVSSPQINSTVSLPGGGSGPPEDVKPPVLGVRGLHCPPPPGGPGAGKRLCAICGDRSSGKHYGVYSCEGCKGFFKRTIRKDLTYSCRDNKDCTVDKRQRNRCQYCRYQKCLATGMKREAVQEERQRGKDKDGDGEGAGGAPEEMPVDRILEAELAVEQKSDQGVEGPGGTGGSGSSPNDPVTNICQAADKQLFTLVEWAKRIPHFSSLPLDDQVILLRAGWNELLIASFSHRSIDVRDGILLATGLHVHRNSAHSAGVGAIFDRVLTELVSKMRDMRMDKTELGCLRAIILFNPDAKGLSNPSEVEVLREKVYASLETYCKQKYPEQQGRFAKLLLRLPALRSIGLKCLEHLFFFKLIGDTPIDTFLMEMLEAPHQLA

In assay [19] the target is human Vitamin D Receptor (VDR), VDR (gene 7421) (UniProt P11473). Nature of the assay: ATG_VDR_TRANS: Attagene TRANS-FACTORIAL HepG2 Assay for human Vitamin D Receptor (VDR) (AID 2283022; active = hit-call score of the fitted dose curve at least 0.9, where 1 is the maximum). The essentials: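 HepG2 cells were transiently transfected with multiple GAL4-UAS reporter units, so signal reflects exogenous chimeric receptor-Gal4 activity. After 24 h compound exposure, reporter mRNA was measured by RT-PCR, fluorescent labelling and capillary electrophoresis, fitted for gain of signal versus DMSO.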
Sequence of human Vitamin D Receptor (VDR), VDR (gene 7421) (P11473 whole entry, looked up, the tested form may be a part): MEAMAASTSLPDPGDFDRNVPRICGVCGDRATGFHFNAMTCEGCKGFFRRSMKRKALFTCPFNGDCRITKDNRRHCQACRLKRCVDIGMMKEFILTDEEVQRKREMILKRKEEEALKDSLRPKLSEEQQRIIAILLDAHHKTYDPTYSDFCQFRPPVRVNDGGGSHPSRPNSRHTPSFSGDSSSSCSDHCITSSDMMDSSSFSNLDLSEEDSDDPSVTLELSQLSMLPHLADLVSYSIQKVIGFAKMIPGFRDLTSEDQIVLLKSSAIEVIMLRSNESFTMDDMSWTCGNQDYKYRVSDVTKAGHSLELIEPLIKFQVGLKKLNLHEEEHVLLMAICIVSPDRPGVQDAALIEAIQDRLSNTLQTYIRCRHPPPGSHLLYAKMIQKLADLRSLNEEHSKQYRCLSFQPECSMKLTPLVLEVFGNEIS

Read-out in assay [20]: Monokine induced gamma interferon (MIG), CXCL9 (gene 4283)
Nature of the assay: BSK_3C_MIG: BioMAP Diversity Plus: 3C Assay for Monokine induced gamma interferon (MIG) Biomarker Activity (AID 2283021). Particulars: primary human endothelial cells (HUVEC); actives raise or lower the signal. The essentials: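 Primary human umbilical vein endothelial cells in the 3C system were exposed to chemical for 24 h, after which MIG was quantified by ELISA. Activity was fitted bidirectionally against DMSO as negative control and baseline.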

Sequence of E-selectin (Homo sapiens) (P16581 whole entry, looked up): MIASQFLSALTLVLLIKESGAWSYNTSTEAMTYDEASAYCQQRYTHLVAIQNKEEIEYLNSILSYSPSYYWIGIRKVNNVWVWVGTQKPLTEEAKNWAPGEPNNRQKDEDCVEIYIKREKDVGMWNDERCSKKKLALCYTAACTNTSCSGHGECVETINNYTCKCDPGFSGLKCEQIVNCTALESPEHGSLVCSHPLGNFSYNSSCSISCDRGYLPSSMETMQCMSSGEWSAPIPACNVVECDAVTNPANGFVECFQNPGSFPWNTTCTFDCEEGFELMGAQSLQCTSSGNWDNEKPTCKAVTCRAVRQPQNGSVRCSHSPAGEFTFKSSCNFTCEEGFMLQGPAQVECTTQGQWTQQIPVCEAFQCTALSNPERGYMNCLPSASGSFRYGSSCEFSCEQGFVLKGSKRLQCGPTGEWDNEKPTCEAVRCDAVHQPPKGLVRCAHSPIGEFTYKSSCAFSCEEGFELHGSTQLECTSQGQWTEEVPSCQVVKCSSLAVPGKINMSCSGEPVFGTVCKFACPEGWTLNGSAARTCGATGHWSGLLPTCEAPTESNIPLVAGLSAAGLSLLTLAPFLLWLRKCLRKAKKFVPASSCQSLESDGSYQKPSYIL
Sequence of human RAR-related Orphan Receptor gamma (RORg), RORC (gene 6097) (P51449 whole entry, looked up, the tested form may be a part): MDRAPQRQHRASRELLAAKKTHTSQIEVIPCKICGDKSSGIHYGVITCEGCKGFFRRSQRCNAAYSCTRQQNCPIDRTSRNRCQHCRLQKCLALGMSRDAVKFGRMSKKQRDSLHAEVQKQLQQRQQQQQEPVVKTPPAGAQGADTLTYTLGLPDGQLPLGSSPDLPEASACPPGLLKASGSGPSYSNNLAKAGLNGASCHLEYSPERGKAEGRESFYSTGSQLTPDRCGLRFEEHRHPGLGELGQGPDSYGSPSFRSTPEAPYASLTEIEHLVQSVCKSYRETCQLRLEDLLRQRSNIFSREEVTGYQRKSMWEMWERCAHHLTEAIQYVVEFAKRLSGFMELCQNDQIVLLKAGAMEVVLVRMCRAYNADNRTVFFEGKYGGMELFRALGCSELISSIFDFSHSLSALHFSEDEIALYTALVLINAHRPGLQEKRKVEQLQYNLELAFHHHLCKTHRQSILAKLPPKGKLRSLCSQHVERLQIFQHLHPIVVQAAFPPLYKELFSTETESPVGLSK

`O=C=Nc1cccc2c(N=C=O)cccc12`: the outcome in assay [1], in assay [2], in assay [3], in assay [4], in assay [5] and in [7] was inactive. The outcome in [8], in assay [9], in assay [10], in [11], in assay [12] and in [13] was inactive. The outcome in assay [14] and in assay [15] was inactive. Also, the AC50 (as a rule, the midpoint of the concentration-response curve, whichever way the signal moves) in [6] is 0.502 µM (active).

Take `CC(=O)C=O`: the result in [16], in assay [17] and in [2] was inactive.

For `Nc1cccnc1N`, the result in [16], in [17], in [18] and in [2] was inactive.

For the compound `F[Si-2](F)(F)(F)(F)F`, the compound was classed as inactive in [16], in [17], in [18], in assay [2] and in assay [19].

With `C#CC(O)CCC` (stereo not drawn), the compound was classed as inactive in assay [1] and in assay [18].

As for `C=C(C)CCCC`, the outcome in assay [16], in [17], in assay [18], in assay [2] and in assay [19] was inactive.

For `CO[Si](CCCOCC1CO1)(OC)OC` (stereo not drawn), the outcome in assay [16], in [17], in assay [18] and in [19] was inactive.

As to `CC(O)C#CC(C)O` (stereo not drawn), the AC50 in assay [16] is 136 µM (active). Further, the result in assay [17], in assay [18], in assay [2] and in assay [19] was inactive.

In the case of `C=C(C)C(=O)OCC(F)(F)C(F)(F)C(F)(F)C(F)F`, the result in assay [16], in assay [17], in assay [18], in assay [3], in [4] and in assay [5] was inactive. Moreover, the result in assay [6], in [7], in assay [8], in assay [9], in assay [10] and in assay [11] was inactive. Also, the result in assay [12], in [13], in [14] and in [15] was inactive. For the same compound, in [14], the AC50 is 21.8 µM (active).

In the case of `CCN=c1cc2oc3cc(NCC)c(C)cc3c(-c3ccccc3C(=O)OCC)c-2cc1C`, the result in assay [16], in assay [17], in assay [18], in assay [2] and in assay [19] was inactive.

On to `O=S(=O)(O)c1ccc(Cl)cc1`, for which the call in assay [1], in assay [17] and in assay [19] was inactive.

`COCCOCCC[Si](C)(O[Si](C)(C)C)O[Si](C)(C)C`: the compound was called inactive in [16], in [17], in assay [2] and in [19]. The AC50 in [18] was 33.4 µM (active).

For `CCN(CC)c1ccc(C=O)cc1`, the compound was classed as inactive in assay [1], in assay [18], in [2], in assay [3], in assay [4] and in assay [5]. The result in assay [6], in [7], in [8], in [20], in assay [19] and in assay [9] was inactive. The result in assay [10], in assay [11], in assay [12], in assay [13], in [14] and in assay [15] was inactive.

In the case of `NS(=O)(=O)C(F)(F)C(F)(F)C(F)(F)C(F)(F)C(F)(F)C(F)(F)F`, the compound was called inactive in assay [1], in assay [17], in assay [2], in assay [3], in assay [4] and in [5]. The result in [6], in assay [8], in assay [19], in assay [11], in assay [14] and in assay [15] was inactive. For the same compound, the AC50 was 31.6 µM (active) in assay [4]; 22.6 µM (active) and 24.2 µM (active) in assay [7]; 49.4 µM (active) and 44.3 µM (active) in assay [9]; 30 µM (active) and 33.2 µM (active) in assay [10]; 37.2 µM (active) and 30 µM (active) in [12].
